Compound activity: PubChem BioAssay, National Center for Advancing Translational Sciences (NCATS)
Shiga inhibitor: blocks Shiga toxin action in Vero cells | AID 2315 | hit rate 9.2% among 290,000 | Vero cells, Shiga toxin protein synthesis inhibition reporter | inhibition, % at 38.7 µM; in the data active means inhibition mostly above about 28%, no sharp cut-off; inactive means mostly below about 43%; further: 0% is about no effect
Cycloheximide cs: affects cycloheximide protein synthesis inhibition readout, counter-screen; hit rate 12% among 300,000; max response, %; cell reporter, cycloheximide protein synthesis inhibition counterscreen; in the data active means max response mostly above about 13%, no sharp cut-off; inactive means mostly below about 14%; further: read at 38.3 µM for the half of the compounds with a filed dose; 0% is about no effect
NS1 inh: inhibitors of influenza NS1 protein function | hit rate 0.4% among 270,000 | AID 2326 | Potency, µM (titrated, usually from 46.1 µM), inactives show at the highest dose activity, positive = more growth; calls by dose curve; further: potency means the concentration at half of the fitted maximal effect; actives are rising curves; nearly all actives have a fitted effect of over 50% in size
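OD600 was taken as the measure of yeast growth restored by compound in an NS1-expressing S. cerevisiae strain. Cells had been washed out of glucose medium and diluted 1:100 into galactose -URA medium, pH 6.0.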
AmpC no deterg: blocks E. coli AmpC beta-lactamase in detergent-free assay; Potency, µM (series often up to 57.1 µM), for inactives: top-dose activity change, negative = inhibition, actives largely listed as inhibitors; hit rate 0.52% among 330,000; P00811; AmpC nitrocefin hydrolysis, absorbance 480 nm, 0.0001% Triton;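 further: potency means the concentration at half of the fitted maximal effect; plate controls were no compound for no effect and no enzyme for full effect; nearly all actives have a fitted effect of over 20% in size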
Target sequence (P00811 whole entry, looked up): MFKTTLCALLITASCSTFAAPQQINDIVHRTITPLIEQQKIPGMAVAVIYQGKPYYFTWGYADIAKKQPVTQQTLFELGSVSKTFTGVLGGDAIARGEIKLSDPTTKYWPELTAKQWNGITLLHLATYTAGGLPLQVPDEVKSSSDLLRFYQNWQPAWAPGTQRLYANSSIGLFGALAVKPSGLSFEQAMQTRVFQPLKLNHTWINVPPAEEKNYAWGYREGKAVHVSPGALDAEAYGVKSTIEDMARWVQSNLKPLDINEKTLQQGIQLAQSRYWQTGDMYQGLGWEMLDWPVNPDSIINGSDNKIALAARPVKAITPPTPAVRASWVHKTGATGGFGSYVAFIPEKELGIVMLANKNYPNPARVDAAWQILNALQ
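20 mM phosphate pH 7.0 + 0.01% (detergent screen) or 0.0001% Triton X-100; 5.3 nM AmpC reagent; cpd preinc 15 min RT; nitrocefin (800 uM stock) to start; A480 q20 s × 4 min; Activity was normalised to no-enzyme and no-compound control wells.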
AmpC inh detg: inhibitors of E. coli AmpC beta-lactamase with detergent | AmpC hydrolysis of nitrocefin, absorbance 480 nm, 0.01% Triton | Potency, µM (doses to about 114 µM), for the others: at the top dose activity change, negative = inhibition, most hits filed as inhibitors | hit rate 0.041% among 370,000;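 further: potency means the concentration at half of the fitted maximal effect; 0% = no-compound wells and -100% = no-enzyme wells; nearly all actives have a fitted effect of over 25% in size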
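AmpC (5.3 nM in the dispensed reagent) in 20 mM phosphate pH 7.0 with 0.01% (detergent screen) or 0.0001% Triton X-100 was preincubated with compounds for 15 min at room temperature. Nitrocefin was then added from an 800 uM solution, and hydrolysis was followed at 480 nm.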
An asterisk follows results filed as active; ? = inconclusive; nt = no result given; [ ] = remark or other dose. The full list was thinned out, with hits kept by preference. Unless noted, the call rests on the fitted dose curve; in most records, active means well fitted curve in the direction sought with a large enough effect; inconclusive means small, poorly fitted or top-dose-only effect, or another doubt; inactive means no such curve, though single readings can be large; an effect the other way counts as inactive or inconclusive.

SMILES	Shiga inhibitor	Cycloheximide cs	NS1 inh	AmpC no deterg	AmpC inh detg
COc1ccccc1N=Nc1ccc(O)c2ncccc12	90*	62*	-75%	-11%	-7%
Cc1ccccc1/C=N\NC(=O)c1ccc(Cn2cccn2)o1	32	5	-14%	-15%	2%
COc1cccc(CN2C(=O)CCC2(C)C(=O)NCCc2ccc(OC)c(OC)c2)c1 (stereo not drawn)	-2	6	0%	13%	-1%
Cc1ccn(CCC(=O)Nc2ccc3c(c2)OCO3)n1	73*	24*	-8%	-36%	3%
Nc1cc(-c2ccccc2)nn1Cc1ccccc1	65	29	nt	-24%	2%
O=[N+]([O-])c1cccc(NC(=S)N2CCN(S(=O)(=O)c3ccccc3)CC2)c1	-14	-4	-3%	22µM*	5%
CCOc1ncccc1C(=O)OCc1nnc(-c2ccccc2)o1	21	12	-88%	-2%	-9%
COc1ccc(C(=O)NCc2ccc(-c3nc4ccccc4s3)cc2)cc1	44	44*	10%	-8%	2%
Cc1ccc(OCc2cc(C(=O)NCC3COCCO3)no2)cc1C (stereo not drawn)	42*	41*	0%	104%	6%
O=C(NCCCCNC(=O)c1cccs1)c1cccs1	-3	-4	6%	-12%	-5%
CC(C)Oc1cccc(-c2cc(C(=O)NN3CCOCC3)c3ccccc3n2)c1	18	12*	-1%	141%	5%
CCCC(=O)Nc1nc2ccc(C(=O)OCC)cc2s1	73*	26*	1%	-7%	?
Nc1nnc(/C=C/c2ccccc2)s1	37*	44*	0%	-15%	3%
COc1cc2c(cc1NC(=O)CSc1nc3ccccc3[nH]1)oc1ccccc12	-7	2	10%	7.9µM*	-1%
O=C1CCC[C@H]1C(=O)Nc1ccc2ccccc2c1	nt	nt	0%	nt	nt
O=C(c1ccc(F)cc1)c1ccc(-c2ccc(F)cc2)nc1	48	14*	1%	-27%	-3%
CC(=O)Nc1ccc(S(=O)(=O)NCCC(=O)OCc2ccc([N+](=O)[O-])cc2)cc1	17	-2	-16%	-3%	5%
Cc1ccc(NC(=O)c2c(C)nn(-c3ccccc3)c2Cl)c(C)c1	60*	23*	-4%	42%	3%
COc1cccc(Nc2nc(N)nc(-c3oc4ccccc4c3C)n2)c1	79*	42*	5%	26%	-14%
CCCOc1ccc(N2C(=O)CC(N(CCc3ccccc3)C(=O)c3ccccc3)C2=O)cc1 (stereo not drawn)	14	21*	3%	-12%	1%
CCOC(=O)c1c(C)[nH]c(C(=O)C(C)Sc2ccc(Cl)cc2)c1C (stereo not drawn)	107	19*	-40%	-44%	-4%
OCCOCCNc1ncnc2c1cnn2-c1ccc(Cl)cc1	1	-2	-10%	0%	3%
COc1cccc(NC(=O)C2CCN(C(=O)[C@@H]3Cc4ccccc4CN3)CC2)c1	12	38*	-1%	0%	-3%
Cc1ccccc1Nc1c(-c2cccc(N(C)C)c2)nc2ccc(Br)cn12	nt	nt	nt	nt	12%
COc1cc(CNc2ccc3c(c2)OCCO3)ccc1OCC(N)=O	-1	6	-2%	28%	-5%
SMILES	Shiga inhibitor	Cycloheximide cs	NS1 inh	AmpC no deterg	AmpC inh detg
Cc1nn(CC(=O)N2CCN(c3ccccc3)CC2)c(=O)c2cc3sccc3n12	nt	nt	nt	nt	20%
COc1ccc(NC(=O)c2ccc(-c3ccc(-c4noc(C)n4)cc3C)cc2)cc1OCCN(C)C	-11	-4	nt	nt	nt
COc1cc2c(cc1NC(=O)c1cccc(F)c1)CCCC2	67*	36*	-21%	-50%	-7%
Cc1nn(-c2ccccc2)c(Cl)c1C(=O)NC1CCCCC1	8	15*	-5%	10%	3%
OC1CCN(Cc2cccc3ccccc23)CC1	-5	0	0%	-9%	5%
O=Cc1ccc(OCCCOc2cccc3cccnc23)cc1	-4	10	-35%	77%	5%
Nc1c(-c2ccccc2)cnn1-c1cccc([N+](=O)[O-])c1	81*	31*	-27%	-23%	0%
Cc1ccc(C(=O)O)cc1NC(=S)NC(=O)c1ccc(-c2ccc(Cl)cc2)o1	-1	-3	6%	-11%	0%
Cc1ccc(NC(=O)c2cc(NC(=O)c3ccco3)ccc2N2CCOCC2)cc1Cl	-9	-2	2%	-34%	?
O=C(CNC(=O)c1ccc2c(c1)OCCO2)N/N=C/c1ccco1	13	8	4%	-9%	-1%
Cc1ccc(SCc2cn3cc(Cl)ccc3n2)cc1	62*	52*	0%	-28%	-1%
COCCn1c(C)cc(C(=O)Cn2nc(C(=O)O)c3ccccc3c2=O)c1C	20	17	nt	-15%[11.4 µM]	-12%
O=C(NCc1ccccc1)Nc1cccn(Cc2ccccc2)c1=O	-4	13	3%	-20%	-17%
COc1ccc(CN(C(=O)c2ccccc2F)C2CCS(=O)(=O)C2)cc1 (stereo not drawn)	nt	nt	nt	nt	-1%
O=C(Cn1nnc(-c2ccccc2F)n1)Nc1ccc2c(c1)OCCO2	79*	32*	11%	?	-4%
Cc1ccc(/C=C2\Sc3ccccc3C2=O)s1	34*	14*	-6%	-45%	-2%
CCCCn1c(NCc2cccs2)nc2ccccc21	24	-1	-1%	-29%	-1%
O=C(CN1C(=O)NC2(CCCC2)C1=O)NCc1ccc(Cl)cc1	nt	nt	nt	-9%	nt
CCCCn1c(=O)c(C(=O)Nc2ccccc2S(N)(=O)=O)c(O)c2ccccc21	25	-4	-24%	-38%	-14%
Cn1cc([N+](=O)[O-])c(C(=O)N/N=C/c2ccc3c(c2)OCO3)n1	43*	20*	3%	-11%	1%
CCOC(=O)c1noc2ncn(CC(=O)Nc3cccc(C(F)(F)F)c3)c(=O)c12	nt	nt	nt	nt	21%
CN1CCN(C(=S)NC(=O)/C=C/c2ccccc2)CC1	33	19	4%	-19%	-1%
Cc1oc(-c2ccc(C(=O)Nc3ccccc3F)cc2)nc1COc1ccccc1	nt	nt	nt	nt	28%
Cc1ccc2oc(C(=O)NCCCN3CCOCC3)c(C)c2c1	71*	44*	-1%	1%	7%
Cc1cc(OC(C)C(=O)N(Cc2ccco2)Cc2ccco2)cc(C)c1Cl (stereo not drawn)	nt	nt	nt	nt	-2%
CC[C@H](C)[C@H](NC(=O)[C@@H](NC(=O)[C@@H](CC(=O)NO)Cc1ccccc1)[C@@H](C)CC)C(=O)O	15	-9	nt	nt	nt
COc1ccc(NC(=O)N2CCCC(C(=O)NCCc3ccccc3)C2)cc1 (stereo not drawn)	65*	34*	-5%	14%	0%
Cc1ccccc1OCCSc1nnc(-c2cccs2)o1	nt	nt	nt	nt	14%
CC(C)(C)NC(=O)C(c1ccncc1)N(Cc1ccco1)C(=O)c1ccc(-c2ccccc2)[nH]1 (stereo not drawn)	91*	39*	4%	-12%	-4%
O/N=C/c1ccc(OCc2ccccc2)c(Cl)c1	76*	37*	-40%	2%	-2%
